According to PubChem BioAssay (EPA / NIEHS):
Inconclusive results are not listed. The source made the active and inactive calls. Rule for the calls, unless noted: active = hit-call score of the fitted dose curve at least 0.9, where 1 is the maximum; inactive = score below 0.9.

Assays:
[1] = target: Nucleoli Translocation, AR (gene 367) (UniProt P10275); experiment: UPITT_HCI_U2OS_AR_TIF2_Nucleoli_Antagonist: University of Pittsburgh U2OS Androgen Receptor-Transcriptional Intermediary Factor 2 (AR-TIF2) Antagonism High Content Imaging Assay for Nucleoli Translocation (AID 2283997; active = hit-call score of the fitted dose curve at least 0.9, where 1 is the maximum)
Nucleoli Translocation, AR (gene 367), sequence (P10275 whole entry, looked up, the tested form may be a part): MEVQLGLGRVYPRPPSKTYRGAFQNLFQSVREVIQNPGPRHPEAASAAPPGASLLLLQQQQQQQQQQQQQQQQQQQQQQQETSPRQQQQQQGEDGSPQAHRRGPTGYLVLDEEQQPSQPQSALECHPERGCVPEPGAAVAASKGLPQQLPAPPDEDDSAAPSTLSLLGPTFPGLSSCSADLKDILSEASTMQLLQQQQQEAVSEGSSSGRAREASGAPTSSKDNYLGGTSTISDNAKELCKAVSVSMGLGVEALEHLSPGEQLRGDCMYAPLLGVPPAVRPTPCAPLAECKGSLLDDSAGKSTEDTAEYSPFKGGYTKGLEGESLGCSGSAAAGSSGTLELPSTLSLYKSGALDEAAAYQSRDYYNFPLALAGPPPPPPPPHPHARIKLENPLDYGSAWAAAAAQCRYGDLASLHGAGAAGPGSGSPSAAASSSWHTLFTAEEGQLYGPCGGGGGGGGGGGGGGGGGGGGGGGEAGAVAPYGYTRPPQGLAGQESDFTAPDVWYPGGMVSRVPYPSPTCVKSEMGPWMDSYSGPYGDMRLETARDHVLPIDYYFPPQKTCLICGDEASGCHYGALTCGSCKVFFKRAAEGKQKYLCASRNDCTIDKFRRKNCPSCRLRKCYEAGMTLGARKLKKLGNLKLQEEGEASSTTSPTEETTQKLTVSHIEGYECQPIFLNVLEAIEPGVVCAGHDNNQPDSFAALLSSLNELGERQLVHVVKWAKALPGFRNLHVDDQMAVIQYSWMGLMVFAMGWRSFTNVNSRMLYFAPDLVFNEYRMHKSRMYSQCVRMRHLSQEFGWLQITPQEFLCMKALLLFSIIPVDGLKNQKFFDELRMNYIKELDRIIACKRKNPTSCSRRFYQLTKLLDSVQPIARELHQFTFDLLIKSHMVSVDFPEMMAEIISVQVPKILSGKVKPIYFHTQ
Method in brief: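 Compounds are added at 20 uM final concentration in 0.2% DMSO to U2OS cells carrying AR-RFP and TIF2-GFP fusions. Nucleolar AR-RFP fluorescence is then quantified by automated imaging. Antagonism is fitted positively against DHT baseline.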

[2] = target: Nucleoli Translocation, AR (gene 367) (UniProt P10275); experiment: UPITT_HCI_U2OS_AR_TIF2_Nucleoli_Agonist: University of Pittsburgh U2OS Androgen Receptor-Transcriptional Intermediary Factor 2 (AR-TIF2) Agonism High Content Imaging Assay for Nucleoli Translocation (AID 2283998; active = hit-call score of the fitted dose curve at least 0.9, where 1 is the maximum)
Method in brief: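 Cells express human AR fused to red fluorescent protein and TIF2 fused to GFP. Red fluorescence in the nucleolar region was quantified by high-content imaging and fitted as gain-of-signal against a DMSO baseline. Compounds were tested at 0.195 to 50 uM final (0.5% DMSO).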

[3] = target: Ratio of Nucleoli Translocation and Cytoplasm, AR (gene 367) (UniProt P10275); experiment: UPITT_HCI_U2OS_AR_TIF2_Nucleoli_Cytoplasm_Ratio_Antagonist: University of Pittsburgh U2OS Androgen Receptor-Transcriptional Intermediary Factor 2 (AR-TIF2) Antagonism High Content Imaging Assay for Ratio of Nucleoli Translocation and Cytoplasm (AID 2283999; active = hit-call score of the fitted dose curve at least 0.9, where 1 is the maximum;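 note: antagonists lower the DHT-driven ratio of nucleolar to cytoplasmic red signal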)
Ratio of Nucleoli Translocation and Cytoplasm, AR (gene 367), sequence (P10275 whole entry, looked up): as the sequence (P10275 whole entry, looked up, the tested form may be a part) above
Method in brief: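 This antagonist-mode endpoint tracks AR-RFP localisation, the nucleolus-to-cytoplasm intensity ratio, in TIF2-GFP-coexpressing U2OS cells. DMSO stays at or below 0.5%; testing spans 20 uM single-dose and 0.195–50 uM series, with DHT setting the activity baseline.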

[4] = target: Ratio of Nucleoli Translocation and Cytoplasm, AR (gene 367) (UniProt P10275); experiment: UPITT_HCI_U2OS_AR_TIF2_Nucleoli_Cytoplasm_Ratio_Agonist: University of Pittsburgh U2OS Androgen Receptor-Transcriptional Intermediary Factor 2 (AR-TIF2) Agonism High Content Imaging Assay for Ratio of Nucleoli Translocation and Cytoplasm (AID 2284000; active = hit-call score of the fitted dose curve at least 0.9, where 1 is the maximum;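 note: hits raise the red nucleolar to cytoplasm ratio above vehicle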)
Method in brief: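 Human osteosarcoma U2OS line, AR-RFP plus TIF2-GFP; compounds 0.195–50 uM final, 0.5% DMSO. Readout: nucleolar/cytoplasmic RFP ratio by HCI, positive direction vs DMSO baseline.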

[5] = CCTE_Harrill_HTTr_Viability_MCF7: CCTE's 6-hour Cell Viability Assessment for the High-Throughput Transcriptomics (HTTr) Platform, in MCF-7 cells cultured in DMEM + 10% fetal bovine serum, Harrill Lab (AID 2284010)
Method in brief: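 Eight-point concentration series, six-hour exposure. Propidium iodide exclusion imaged to assess membrane integrity as a cytotoxicity readout; bidirectional fitting was done with DMSO as negative control and activity baseline.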

[6] = CCTE_Harrill_HTTr_Apoptosis_MCF7: CCTE's 6-hour Apoptosis Assessment for the High-Throughput Transcriptomics (HTTr) Platform, in MCF-7 cells cultured in DMEM + 10% fetal bovine serum, Harrill Lab (AID 2284011)
Method in brief: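 MCF-7 cells in DMEM + 10% fetal bovine serum were exposed to chemicals for 6 hours over an eight-point dilution series. Caspase-3/7 activation was imaged by high content imaging with CellEvent Caspase 3/7 Green; bidirectional fitting used DMSO as baseline.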

[7] = CCTE_Harrill_HTTr_CellCount_MCF7: CCTE's Cell Proliferation Assessment for the High-Throughput Transcriptomics (HTTr) Platform, Harrill Lab (AID 2284012; active = hit-call score of the fitted dose curve at least 0.9, where 1 is the maximum;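 note: count of Hoechst-stained nuclei per well by high-content imaging in MCF-7 cells; cells exposed to compound for six hours; intended direction is loss of nuclei count meaning fewer cells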)
Method in brief: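 For this full-screen endpoint, MCF-7 cultures received eight compound dilutions for six hours. Well nuclei counts from Hoechst imaging were analyzed relative to DMSO.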

[8] = CCTE_Simmons_MITO_basal_resp_rate: CCTE's HepG2 Seahorse XF Respirometric Screening Assay at Basal Respiratory State, Simmons Lab (AID 2284001); details: actives raise or lower the signal
Method in brief: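 Basal-phase OCR of HepG2 cells on a Seahorse XF96, analysed by bidirectional fit relative to DMSO vehicle; chemicals at 7 concentrations, 125 nM–100 uM final; three biological replicates; fenpyroximate and 2,4-dinitrophenol positive controls.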

[9] = CCTE_Simmons_MITO_max_resp_rate: CCTE's HepG2 Seahorse XF Respirometric Screening Assay at Maximal Respiratory State [uncoupled], Simmons Lab (AID 2284002); details: actives raise or lower the signal
Method in brief: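 HepG2 oxygen consumption was read on a Seahorse XF96 after FCCP uncoupler injection, following test compound injection; 7 concentrations, 125 nM–100 uM final, three biological replicates. Bidirectional fitting against DMSO vehicle baseline.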

[10] = CCTE_Simmons_MITO_inhib_resp_rate: CCTE's HepG2 Seahorse XF Respirometric Screening Assay at Inhibited Respiratory State [full ETC block], Simmons Lab (AID 2284006); details: actives raise or lower the signal
Method in brief: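 Test chemicals at seven final concentrations (125 nM–100 uM) in three biological replicates, with DMSO as vehicle. HepG2 oxygen consumption was then tracked on a Seahorse XF96 for 72 min through FCCP and rotenone/antimycin A phases, with the inhibited-phase rate as the endpoint.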

[11] = CCTE_Shafer_MEA_acute_spike_number: CCTE's Neural Acute Assay for Total Number of Spikes, Shafer Lab (AID 2284008);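 for AC50: curve fitted for decrease in spike count so AC50 reflects inhibitors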
Method in brief: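 Primary rat cortical neurons on 16-electrode MEA wells; on DIV 13 or 15, 40-min baseline then 40-min recording with compound (0.03-40 uM) at 37 C. Spikes detected at 8x rms noise; percent change versus baseline, DMSO as negative control.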

[12] = CCTE_Shafer_MEA_acute_firing_rate_mean: CCTE's Neural Acute Assay for Mean Firing Rate, Shafer Lab (AID 2284009);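 note: analyzed for loss of signal so actives lower firing rate relative to DMSO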
Method in brief: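 Rat cortical neuron cultures matured to DIV 13 or 15, equilibrated 20 min at 37 C, then recorded 40 min for baseline. Compound (0.03-40 uM) added and a further 40 min recorded; percent change in mean firing rate calculated per well.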

[13] = CCTE_Shafer_MEA_acute_burst_number: CCTE's Neural Acute Assay for Single-Electrode Bursts, Shafer Lab (AID 2284013)
Method in brief: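 Percent change in single-electrode burst number per well, from 40-min recordings taken before and after adding compound (0.03-40 uM) to primary rat cortical neurons on MEA plates at DIV 13 or 15, 37 C.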

[14] = CCTE_Shafer_MEA_acute_burst_duration_mean: CCTE's Neural Acute Assay for Mean Burst Duration, Shafer Lab (AID 2284014);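 note: hits are decreases in mean burst duration relative to DMSO controls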
Method in brief: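 Rat cortical cultures, DIV 13/15; 40 min baseline, then 40 min with compound (0.03-40 uM), 37 C. Spikes: 300-5000 Hz band-pass, 8x rms threshold. Read-out: % change in mean single-electrode burst duration, DMSO-referenced, loss direction.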

[15] = CCTE_Shafer_MEA_acute_per_burst_spike_number_mean: CCTE's Neural Acute Assay for Average Number of Spikes Per Burst, Shafer Lab (AID 2284015);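 note: hits are decreases in mean spikes per burst versus baseline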
Method in brief: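 Rat primary cortical neurons on 48-well MEAs (DIV 13 or 15) were treated with 0.03-40 uM compound at 37 C. Mean spikes per burst over 40 min were recorded before and after exposure and expressed as percent change from baseline, relative to DMSO.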

[16] = CCTE_Shafer_MEA_acute_interburst_interval_mean: CCTE's Neural Acute Assay for Mean Interburst Interval, Shafer Lab (AID 2284016);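 note: percent change of mean interburst interval versus each well's own pre-dose baseline; curves fitted for decrease in interburst interval relative to DMSO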
Method in brief: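 Rat primary cortical neurons on 48-well MEAs at DIV 13 or 15 were exposed acutely to 0.03-40 uM. Spikes detected at 8x rms noise, 37 C. Mean interburst interval from 40 min recordings expressed as percent change from 40 min pre-treatment baseline.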

[17] = CCTE_Harrill_HTTr_Apoptosis_PRF_DMEM_6hr: (Pilot) CCTE's 6-hour Apoptosis Assessment for the High-Throughput Transcriptomics (HTTr) Platform, in MCF-7 cells cultured phenol red-free DMEM + 10% charcoal-stripped fetal bovine serum, Harrill Lab (AID 2283984)
Method in brief: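 Caspase-3/7 activity (CellEvent Green) read by high-content imaging 6 h after dosing, eight concentrations. Cells: MCF-7, phenol red-free DMEM with 10% charcoal-stripped serum. Curves fit both directions against DMSO.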

[18] = CCTE_Harrill_HTTr_Apoptosis_PRF_DMEM_24hr: (Pilot) CCTE's 24-hour Apoptosis Assessment for the High-Throughput Transcriptomics (HTTr) Platform, in MCF-7 cells cultured in phenol red-free DMEM + 10% charcoal-stripped fetal bovine serum, Harrill Lab (AID 2283986)
Method in brief: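 Eight concentrations tested for 24 h on MCF-7 grown in charcoal-stripped serum, phenol red-free DMEM. High content imaging of CellEvent Caspase 3/7 Green signal gives apoptosis read-out, fitted both ways relative to DMSO.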

[19] = test system: DIO1 (gene 1733); experiment: CCTE_GLTED_hDIO1: CCTE's human Deiodinase 1 (DIO1) Inhibition Assay, Great Lakes Toxicology and Ecology Division (GLTED) Lab (AID 2283987; active = hit-call score of the fitted dose curve at least 0.9, where 1 is the maximum;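 note: isolated human DIO1 enzyme in a cell-free setup rather than cells; enzyme activity read as free iodide liberated from substrate via Sandell-Kolthoff colorimetry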)
Method in brief: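 Cell-free human DIO1 enzyme was incubated with test chemical for 3 h, and iodide released from substrate was measured by Sandell-Kolthoff absorbance. Loss of signal versus DMSO baseline indicated inhibition; plates were run in triplicate.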

[20] = CCTE_Simmons_MITO_viability: CellTiter-Glo Viability Assessment for CCTE's HepG2 Seahorse XF Respirometric Screening Assay [post-hoc], Simmons Lab (AID 2284007; active = hit-call score of the fitted dose curve at least 0.9, where 1 is the maximum;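 for AC50: cells exposed to chemical for 90 min before the ATP read; actives lower ATP signal relative to DMSO baseline meaning reduced viability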)
Method in brief: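 Post-hoc viability check on the HepG2 respirometry plates: luciferase-based ATP signal measured once, after 90 min compound exposure spanning 125 nM–100 uM final. Activity was referenced to DMSO as baseline.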

Measured: AC50

O=C(Oc1ccccc1)c1cccc(C(=O)Oc2ccccc2)c1
inactive: [1] | [2] | [3] | [4] | [5] | [6] | [7]

CCc1cc(C2=C(C(=O)O)N(c3ccccc3C(F)(F)F)S(=O)(=O)c3ccccc32)cc2c1OCO2
not listed: [1] | [2] | [3] | [4] | [17] | [18] | [19] | [20]
inactive: all other assays above

CCN(CC)CCOc1ccc(C(=C(Cl)c2ccccc2)c2ccccc2)cc1
active: [17] 79.6 µM | [18] 68.3 µM | [19] 70.7 µM | [9] 91 µM | [20] 84.2 µM | [11] 2.58 µM | [12] 2.62 µM | [13] 2.68 µM
not listed: [7]
inactive: all other assays above

CCCCCCCCCC[N+](C)(C)[O-]
inactive: [1] | [2] | [3] | [4] | [5] | [6] | [7]

NCCOCCOCCN
inactive: [1] | [2] | [3] | [4] | [5] | [6]

CCCCCCC(C=O)=Cc1ccccc1
inactive: [8] | [9] | [10] | [20] | [5] | [6] | [7]

Nc1nc(Cl)nc2c1ncn2[C@H]1C[C@H](O)[C@@H](CO)O1
inactive: [17] | [18] | [5] | [6] | [7]

Cc1cc(SC2=C(O)C[C@@](CCc3ccc(N)cc3)(C(C)C)OC2=O)c(C(C)(C)C)cc1CO
active: [19] 66.3 µM | [13] 20 µM
not listed: [17] | [18]
inactive: all other assays above

CC(C)OC(=O)C(C)(C)Oc1ccc(C(=O)c2ccc(Cl)cc2)cc1
inactive: [17] | [18] | [1] | [2] | [3] | [5] | [6] | [7]
active: [8] 30.5 µM | [9] 37.2 µM

C=CCCCCCCCCCCCC
inactive: [1] | [2] | [3] | [5] | [6] | [7]

CC1=C(C)S(=O)(=O)CCS1(=O)=O
not listed: [3] | [8] | [9] | [10] | [17] | [18] | [19] | [20]
inactive: all other assays above

Cc1ccc(-c2cc(C(F)(F)F)nn2-c2ccc(S(N)(=O)=O)cc2)cc1
inactive: [2] | [3] | [4] | [5] | [6] | [7] | [14] | [15]
active: [19] 170 µM | [1] 26.6 µM | [11] 6.27 µM | [12] 6.27 µM | [13] 6.46 µM | [16] 5 µM

CCC(C)N(C)C(=O)c1cc2ccccc2c(-c2ccccc2Cl)n1 (stereo not given)
inactive: [1] | [2] | [3] | [4] | [5] | [6] | [7]
